The panel holds about 83,000 compounds, 20% with a hit somewhere; the sample as a whole holds those more often.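 Single-concentration screen, 48 h exposure, 96-well plates. Endpoint: percent growth. Below 10 = active.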 A number with no mark means an inactive call. Active and inactive are the calls of the source.

The subject of the assay is KM12 colon. The experiment in a line: NCI-60 one-dose screen, 48 h (100 = growth as untreated, 0 = no growth, -100 = all killed). The following applies: 10 µM unless noted. As to the method:
Growth inhibition of the KM12 human tumor cell line is measured as a screen for anti-cancer activity. Cells are grown in 96 well plates and exposed to the test compound for 48 hours. Compounds are tested at a single concentration, which is 10^-5 M for most compounds. The reported endpoint is percent growth (GI% or GIPRCNT), where numbers from 0 - 100% represent growth inhibition, and numbers from -100% - 0 represent cell death. For example, a value of 40 represents 60% growth inhibition. A value of 0 means no net growth occurred over the course of the experiment. A value of -40 indicates 40% of cells at the beginning of the experiment died by the end of the experiment. A value of -100 means all cells are dead at the end of the experiment.
NCI-60 Human Tumor Cell Lines Screen was performed using the standard one-dose NCI protocol, which is described in more detail at https://dtp.cancer.gov/discovery_development/nci-60/default.htm.
Compounds with GIPRCNT values below 10 were considered active. Activity score was based on GIPRCNT using the following formula: […]
Score is 0 for GIPRCNT values of 100 or above, 50 for GIPRCNT values of 0, and 100 for GIPRCNT values of -100.
`O=C(Nc1cc(F)cc2cccnc12)c1cnc(N2CCOCC2)cn1`: the growth was 99.1%.
In the case of `Oc1ccc(CSc2nnc(-c3ccccc3)n2-c2ccccc2)c2cccnc12` it was 14.1%; in that of `NC(N)=NS(=O)(=O)c1ccc(N=NC2C(=O)NN(c3ccccc3)C2=O)cc1` (stereo not given), 103%.
In the case of `C=CCn1c(SCC(=O)Nc2cccc(C(=O)/C=C/c3ccc(Br)cc3)c2)nc2ccccc2c1=O` it was 81.3%; in that of `CSc1ccc(/C(=N/N=C(N)N)c2ccccc2)cc1`, 17.2%; in that of `COc1cc2oc(-c3cccc(NC(=O)c4cc(NC(=O)[C@H](C)NC(=O)OC(C)(C)C)ccc4C)c3)cc(=O)c2c(OC)c1OC`, 71.1%.
In the case of `CCCCCCNC(=O)Oc1ccc(/C(=C(/C)c2ccccc2)c2ccc(OCCN(C)C)cc2)cc1` it was 66.2%; in that of `O=S(=O)(NC1CC2CCC1C2)c1ccc2c(c1)C(=NO)c1cc(S(=O)(=O)NC3CC4CCC3C4)ccc1-2` (stereo not given), 45.9%.
As for `COc1ccc(-c2oc3cc(O)cc(O)c3c(=O)c2OC)cc1O`, the growth was 26.2%.
In the case of `COc1ccc([C@H]2[C@H](O)C(=O)N2c2cc(OC)c(OC)c(OC)c2)cc1`, the growth is 18.8%.
To `O=c1oc2ccc(-c3ccc(F)cc3F)cc2c(=O)n1-c1cccc(C(F)(F)F)c1` belongs 6.11% (active); to `O=C(Nc1ccc(Cl)cc1)Nc1nc2ccc([N+](=O)[O-])cc2s1`, -13.2% (active).
In the case of `O=C(/C=C/Nc1ccc(S(=O)(=O)O)cc1)c1ccc(F)cc1` it was 104%; in that of `COc1cc(/C=C/C(=O)c2ccc(NC(=O)COc3cccc4cccnc34)cc2)cc(OC)c1OC`, 85.8%; in that of `Cc1ccc(Cc2cnc(NC(=O)/C(C#N)=C/c3ccc(-c4ccc(Cl)cc4)o3)s2)cc1`, 90.4%.
In the case of `O=C1C[C@@H](c2ccccc2)Oc2c(Cc3ccccc3O)c(O)c(Cc3cc(Cc4cc(Cc5ccccc5O)ccc4O)ccc3O)c(O)c21` it was 92.8%; in that of `O=C1c2c(c3c4cccnc4[nH]c3c3ccc4ccccc4c23)C(=O)N1CCN1CCCCC1`, 99.6%; in that of `C/C(=C(/C)C1CC1CCN(C(=O)c1ccc([N+](=O)[O-])cc1)S(=O)(=O)c1ccc(C)cc1)C1CCCCC1` (stereo not given), 89.6%.
On to `Oc1ccc(CSc2nnc(-c3ccc(Oc4ccccc4)cc3)n2-c2ccccc2)c2cccnc12`, for which the growth was 17.7%.
In the case of `O=C1c2c(c3c4cc(O)ccc4oc3c3[nH]c4ccccc4c23)C(=O)N1O` it was -17.2% (active).
To `O=c1cc(-c2ccccc2)nc2sc(-c3c[nH]c4ccc(F)cc34)nn12` belongs 84.2%.
To `COc1ccc([C@@H]2[C@@H](O)C(=O)N2c2cc(OC)c(OC)c(OC)c2)cc1Cl` belongs 13.2%.
As for `O=C(CCCCCCN1CC(=O)N2[C@@H](c3ccccc3)c3[nH]c4ccccc4c3C[C@H]2C1=O)NO`, the growth is 65.2%.
Take `CC(C)C(=O)Nc1ccc(-c2nc(-c3cccc(O)c3)c(-c3ccnc(Br)c3)[nH]2)cc1`: the growth is 43.3%.
With `O=C(COc1ccc(C2SCC(=O)N2c2ccc(F)cc2)cc1)c1ccccc1` (stereo not given), the growth is 92.4%.
In the case of `CCN1C(=O)N(CC)C2SC(N/N=C/c3ccccc3F)=NC21` (stereo not given) it was 11.8%; in that of `Cc1cccc(NC(c2cc3cccc4ccc5cccc2c5c43)c2nnnn2C(C)(C)C)c1C` (stereo not given), 95.8%; in that of `CC(C)=CCc1c2c(c(O)c3c1O[C@]14C(=C[C@@H]5C[C@H]1C(C)(C)O[C@@]4(C/C=C(/C)C(=O)O)C5=O)C3=O)CC(O)C(C)(C)O2` (stereo not given in full), -68.9% (active).
In the case of `COc1ccc(NC(=O)[C@H](C)N)cc1C(=O)Nc1cccc(-c2cc(=O)c3c(OC)c(OC)c(OC)cc3o2)c1` it was 68.1%; in that of `COc1ccc(/C=N/Nc2nc(Nc3ccccc3)nc(Nc3ccc(S(N)(=O)=O)cc3)n2)cc1`, 74.4%.
In the case of `CN1CCN(Cc2ccc(NC(=O)c3cncc(C#Cc4[nH]nc5ncncc45)c3)cc2C(F)(F)F)CC1` it was 10.5%.
Take `CS(=O)(=O)c1nccc(-c2c(-c3ccc(F)c(OCCc4ccccc4)c3)nc3sccn23)n1`: the growth was 77.5%.
As for `O=C(CCCCCCN1CC(=O)N2[C@@H](c3cccc(Br)c3)c3[nH]c4ccccc4c3C[C@H]2C1=O)NO`, the growth is 28.4%.
With `CC(C)SC1=NC(=C(C(=N1)NC2=ClC=CC=C2)C#N)C3=CC=CC=C3`, the growth is 79.3%.
In the case of `c1cncc(-c2cn3nc(-c4c[nH]c5ccccc45)sc3n2)c1` it was 26.6%.
Take `CS(=O)c1nccc(-c2c(-c3ccc(F)c(OCCc4ccccc4)c3)nc3sccn23)n1` (stereo not given): the growth was 89.2%.
In the case of `COC(=O)c1c(C(=O)OC)c2n(CC(=O)Nc3cccc4cccnc34)c3ccccc3n2c1C(=O)c1ccc(C)cc1` it was 109%; in that of `Oc1ccc(CSc2nnc(-c3ccncc3)n2-c2ccccc2)c2cccnc12`, 16.9%; in that of `O=C(CSc1ccc(-c2nc3ccccc3[nH]2)cn1)N1CCN(c2ccccc2F)CC1`, 68.8%.
In the case of `NC(=S)N/N=C(/C=C/c1cn(-c2ccccc2)nc1-c1ccc(Cl)cc1)c1cc2ccccc2oc1=O` it was 36.2%.

The values above are taken from PubChem BioAssay (NCI).
